# High-throughput results: PubChem BioAssay, several laboratories
# MEKK2 mut-MEK5: signal of MEK5 binding to mutant human MEKK2 PB1 domain | bead flow cytometry, Alexa488-MEK5 binding to MEKK2 mutant | 0.35% of 290,000 active | AID 1530 | percent response, % at 10 µM; in the data active means percent response above about 24%, passing the limit was not always enough
# MEKK3 PB1 HTS: raises or lowers MEK5 binding to the human MEKK3 PB1 domain. bead-based flow cytometry, Alexa488-MEK5 binding to MEKK3; actives lie on both sides; 0 = blocked by unlabeled MEK5, 100 = vehicle. 1.4% of 290,000 active. binding response (% of control), % at 10 µM;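 active means binding response more than 3 SD above or below the average of its plate-row segment, actives on both sides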;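 further: Alexa488 bead fluorescence after subtracting the streptavidin-only scavenger bead signal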
# Target sequence (Q99759 whole entry, looked up, the tested form may be a part): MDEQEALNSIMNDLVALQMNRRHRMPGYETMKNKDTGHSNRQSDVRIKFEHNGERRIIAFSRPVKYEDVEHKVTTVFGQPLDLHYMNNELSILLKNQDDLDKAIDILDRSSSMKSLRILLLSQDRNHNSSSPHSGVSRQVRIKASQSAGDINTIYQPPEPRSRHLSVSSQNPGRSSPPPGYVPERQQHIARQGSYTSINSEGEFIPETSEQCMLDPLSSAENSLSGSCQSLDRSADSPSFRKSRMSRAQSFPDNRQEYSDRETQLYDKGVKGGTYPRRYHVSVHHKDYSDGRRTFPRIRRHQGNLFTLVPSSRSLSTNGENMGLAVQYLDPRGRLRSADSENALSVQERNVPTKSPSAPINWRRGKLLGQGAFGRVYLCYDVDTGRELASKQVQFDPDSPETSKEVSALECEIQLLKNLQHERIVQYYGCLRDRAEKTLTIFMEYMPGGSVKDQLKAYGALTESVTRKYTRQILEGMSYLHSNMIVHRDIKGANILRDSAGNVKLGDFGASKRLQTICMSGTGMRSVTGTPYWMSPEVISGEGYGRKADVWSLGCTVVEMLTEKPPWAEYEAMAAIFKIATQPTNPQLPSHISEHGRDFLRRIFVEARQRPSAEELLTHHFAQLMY
# ATG4B inh: inhibitors of human ATG4B cysteine protease | inhibition, % at 8.33 µM | ATG4B cleavage of LC3-PLA2, NBD-HPC fluorescence, 1 h | 0.51% of 340,000 active | Q9Y4P1 | AID 504462; in the data active means inhibition above about 40%
# PREPL inhibitor: inhibits the human prolyl oligopeptidase-like enzyme; recombinant PREPL, fluorescence polarization activity-based probe; inhibition, % at 5.96 µM; Q4J6C6; 0.68% of 320,000 active; in the data active means inhibition above about 43%;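 further: 0% = enzyme with DMSO and 100% = wells lacking enzyme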
# MEKK2wt PB1 HTS: raises or lowers MEK5 binding to wildtype human MEKK2 PB1 domain | bead flow cytometry, Alexa488-MEK5 binding to MEKK2 WT; actives lie on both sides | 1.1% of 290,000 active | binding response (% of control), % at 10 µM | Q9Y2U5; in the data active means binding response below about 67% or above about 130%
# UBC13 polyUb: blocks human UBC13 polyubiquitin chain formation; TR-FRET; inhibition, % at 20 µM; 0.47% of 330,000 active; in the data active means inhibition above about 45%, passing the limit was not always enough
# MEKK2wt confirm: raises or lowers MEK5 binding to wildtype human MEKK2, retest. 2.4% of 5,900 active. bead flow cytometry, Alexa488-MEK5 binding to MEKK2 WT; actives lie on both sides. shares compounds with MEKK3 PB1 HTS. binding response (% of control), % at 10 µM; in the data active means binding response below about 16% or above about 210%; inactive means in between
# MEKK2mut-MEK5: signal of MEK5 binding to mutant human MEKK2, retest | shares compounds with MEKK3 PB1 HTS | AID 1893 | bead flow cytometry, Alexa488-MEK5 binding to MEKK2 mutant | 2% of 5,900 active | percent response, % at 10 µM; in the data active means percent response mostly above about 71%, no sharp cut-off; inactive means mostly below about 38%;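 further: higher means compound restores mutant binding toward wildtype level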
# MEKK3 confirm: MEKK3-MEK5 PB1 inhibition, single concentration confirmation; binding response (% of control), % at 10 µM; shares compounds with MEKK3 PB1 HTS; 1.8% of 5,900 active; bead flow cytometry, Alexa488-MEK5 binding to MEKK3; hits give low values;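 active means binding response below 72% of control, or above a set upper limit, though filed actives all read lower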;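 further: 100% = DMSO only wells and 0% = binding blocked by excess unlabeled MEK5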
# Starred values were filed as active, the others as inactive; . = no result shown; [ ] = another dose, or the depositor's remark. A selection: hits, their analogues and other compounds. The true share with any hit is near 3.1%.
SMILES,MEKK2 mut-MEK5,MEKK3 PB1 HTS,ATG4B inh,PREPL inhibitor,MEKK2wt PB1 HTS,UBC13 polyUb,MEKK2wt confirm,MEKK2mut-MEK5,MEKK3 confirm
Cc1cc(C)c2c(n1)sc1c(O)cc(=O)[nH]c12,8.0,122.0*,-7.1,-5.9,114.0,3.6,112.0,12.0,107.0
CN(C)C(=O)CSc1nc(-c2cccs2)c(-c2cccs2)[nH]1,-1.0,97.0,3.8,-1.1,93.0,-7.2,.,.,.
Cc1ccc(N2CCN(S(=O)(=O)c3ccc4c(c3)NC(=O)C(C)C(=O)N4)CC2C)cc1 (stereo not given),2.0,99.0,-32.6,-9.8,97.0,4.2,.,.,.
CN(Cc1ccc(OCC(O)CN2CCCCC2)cc1)Cc1ccnc2ccccc12 (stereo not given),37.0,106.0,19.0,.,148.0*,.,127.0,30.0,106.0
O=C1CCCC(O)=C1N=Nc1ccc(C(=O)O)cc1,4.0,102.0,-3.9,20.9,104.0,-10.9,.,.,.
Cc1[nH]c2c([N+](=O)[O-])cccc2c1C,-2.0,94.0,-3.7,15.1,95.0,-21.4,.,.,.
Cc1ccc(C2(CCNCc3ccc(N(C)C)cc3)CCOC(C(C)C)C2)cc1 (stereo not given),17.0,111.0,3.5,-11.8,149.0*,5.0,125.0,6.0,105.0
COC(=O)c1ccc([C@H](NC(=O)c2ccco2)[C@]2(C)C[C@H]2C2CCCCC2)cc1,2.0,105.0,1.0,0.7,99.0,-11.5,.,.,.
Cc1c(C(=O)C(=O)N2c3ccc(F)cc3CCC2C)c2ccccc2n1C (stereo not given),1.0,141.0*,31.9,0.5,108.0,-2.7,97.0,-4.0,104.0
Cc1cc(C)c(S(=O)(=O)N2CCCC(C(=O)NCc3cccnc3)C2)c(C)c1 (stereo not given),0.0,103.0,-0.9,-6.3,103.0,-1.2,.,.,.
Cc1cc(C)c2[nH]c(O)c(N=NC(=O)c3cc4c(s3)CCCC4)c2c1,5.0,108.0,.,17.6,95.0,-11.0,.,.,.
CN(C)CCCN1c2ccccc2Sc2ccc(C(F)(F)F)cc21,13.0,112.0,2.9,37.4,154.0*,27.0,144.0,26.0,106.0
O=C(Nc1ccc(O)c2c(=O)cc(-c3ccccc3Cl)oc12)c1ccc(Cl)c(Cl)c1,1.0,90.0,6.2,-0.7,99.0,-21.3,.,.,.
COc1ccc(C2C(O)C(c3c[nH]c4ccccc34)=NN2C(=O)CCl)cc1 (stereo not given),2.0,101.0,-7.1,3.9,97.0,-2.4,.,.,.
C#CCOCCOCCOCCNc1nc(N2CCN(C(=O)[C@H](CCC(=O)O)n3cc(C(N)CO)nn3)CC2)nc(N2CCN(C(=O)[C@H](Cc3cc4ccccc4[nH]3)n3cc(C(N)[C@H](C)CC)nn3)CC2)n1 (stereo not given in full),27.0,103.0,-13.6,17.8,156.0*,25.4,275.0*,110.0*,114.0
O=C1CCCC(O)=C1N=Nc1ccc2c(c1)OCO2,1.0,146.0*,-5.4,2.6,108.0,-181.4,103.0,1.0,100.0
COc1ccc(CCNc2cc(C)nc3c(-c4ccc(Cl)cc4)cnn23)cc1OC,0.0,136.0*,27.8,18.7,109.0,17.7,101.0,-2.0,104.0
O=C(CSc1ncccn1)n1c2c(c3ccccc31)CCCC2,5.0,108.0,-8.9,9.2,103.0,11.2,.,.,.
CCCCOC(=O)CSc1nc(N)c(C#N)c(-c2ccc(OCC)cc2)c1C#N,6.0,115.0,-4.7,-0.5,112.0,3.0,.,.,.
O=C(NCCc1ccccc1)c1ccc2nc(N3CCOCC3)sc2c1,-2.0,102.0,-2.3,11.7,98.0,5.7,.,.,.
CCOC(=O)N1CCC2(CC1)C(C#N)=C(N)Oc1n[nH]c(C)c12,14.0,110.0,6.5,-3.1,107.0,-8.1,.,.,.
CCC(=O)Oc1ccc(C(=O)Nc2c[nH]c(=O)[nH]c2=O)cc1,-1.0,69.0*[inhibitor],0.2,-3.2,92.0,1.5,97.0,-5.0,103.0
N#CCCNC(=O)Cn1c(COc2ccc(Cl)cc2)nc2ccccc21,1.0,143.0*,5.6,-3.2,108.0,17.6,96.0,0.0,97.0
